Measured values reported in ChEMBL document CHEMBL3988442, “University of Dundee, Small-Polar-MMV Screening Library” (2021).
The whole screen tested about 48,000 compounds, of which about 13,000 (27%) showed an effect of 50% or more. Some of the results follow.

Test system: Wolbachia pipientis
Assay: Anti-Wolbachia Cell-Based Screen
Type: functional
Set-up: scale not given: in the data most compounds retested in dose-response had high values
Conditions: 5 µM

Compound	Percent Effect [%]
Cc1ncsc1C(=O)N1CCC(c2ccc3c(NC(C)C)n[nH]c3n2)C1 (stereo unspecified)	170.9
O=C(Cc1ccc2c(c1)OCC2)Nc1nc[nH]n1	104.4
CO[C@H]1CO[C@@]2(CCCN(C(=O)C3=CCCCC3)C2)C1	-11.4
Cn1nnc2cc(C(=O)NS(=O)(=O)c3cccc(C#N)c3)ccc21	-4.102
CC(C)CN1Cc2cccc(NC(=O)Cc3ccon3)c2C1	-9.701
CSCC(=O)N1CCOC(c2nc(C(C)(C)C)n[nH]2)C1 (stereo unspecified)	103.9
CNC(=O)CN1CCN(C(=O)Nc2ccc(C)s2)CC1	-4.084
COc1ccc(CNC2CCc3ncnn3C2)cc1OCC1CC1 (stereo unspecified)	83.43
Cc1cc(C2CN(CC(=O)NCc3ccco3)CCO2)ccc1F (stereo unspecified)	-9.058
O=C(c1cccc(-n2cccn2)c1)N1CCCOC(CN2CCCC2)C1 (stereo unspecified)	2.221
CCC[C@H]1CN(C(=O)c2ccc3[nH]c(CO)nc3c2)C[C@@H]1N	98.53
CCCN(CCC)C(=O)c1sc(C)nc1C	-0.04444
O=C(O)C(F)(F)F.c1cnc(N2CCOCC3(C2)CN(c2nccs2)CCO3)nc1 (stereo unspecified)	-52.69
CO[C@@H]1CCN(Cc2nccn2C)[C@H]1Cc1cccnc1.O=C(O)C(F)(F)F.O=C(O)C(F)(F)F	5.954
CC(C)c1nc(C(=O)N(C)c2ccc(Br)cn2)cs1	-16
O=C(NC[C@H]1OC[C@@H](NC2CCOCC2)[C@@H]1O)Nc1ccccc1	14.81
COC(=O)N1CCC(NC(=O)c2cc(S(N)(=O)=O)ccc2C)CC1	98.52
Cc1nccn1C1CCCN(C(=O)Cc2cn3ccccc3n2)C1 (stereo unspecified)	129.5
CC(C)CC(C)N(C)C(=O)CCn1cccn1 (stereo unspecified)	9.677
CN1CCOCC12CCN(c1nncs1)CC2.O=C(O)C(F)(F)F.O=C(O)C(F)(F)F	6.857
O=C(C(CNCc1ccncc1)c1ccccc1)N1CCOCC1 (stereo unspecified)	0.2839
COCCN1C(=O)[C@H]2CC[C@@H]1CN(c1ncccn1)C2	-42.86
C=C(C)COc1ccccc1CN1CCC(C(=O)NCC)C1 (stereo unspecified)	91.68
CCc1nc(CNC(=O)c2ccc(C(C)N3CCCCC3)o2)cc(=O)[nH]1 (stereo unspecified)	-0.08952

Compound	Percent Effect [%]
c1cnn(Cc2nnc3n2CCCN(c2nccs2)C3)c1	-8.945
O=C(c1ccc(N2CCCC2)nn1)N1CCCc2ccc(F)cc21	-11.11
Cc1ccc(Cc2sc(NC(=O)C(C)S(C)(=O)=O)nc2C)cc1 (stereo unspecified)	-9.615
Cc1cccc2[nH]c(C3CCN(C(=O)c4ccnn4C)CC3)nc12	1.136
COc1ccc(N2CCC(NC(=O)c3sccc3C)CC2)cc1	79.74
Cc1ccc(C)c(-n2ncc(C(=O)N(C)CCc3ccccn3)c2N)c1	159.7
Cc1nc(CCN(C)C(=O)CN2CCCCCC2)no1	5.465
O=C1NC2(CCN(Cc3cccnc3)CC2)CC1c1ccncc1 (stereo unspecified)	-17.77
O=C(O)c1cnc(OCC2CC2)c(Cl)c1	-32.81
Cc1oncc1C(=O)N1CC[C@H]2[C@H](C[C@@H](CN(C)C)N2CC2CC2)C1.O=C(O)C(F)(F)F.O=C(O)C(F)(F)F	105.6
O=S(=O)(Nc1cnc(N2CCOCC2)nc1)c1ccc(Cl)cc1	-1.506
CN(C(=O)COC1CCCC1)C1CCN(CC2CCOC2)CC1 (stereo unspecified)	-27.33
CCS(=O)(=O)N1C[C@@H]2COC[C@@H](Cc3nc(C)no3)[C@@H]2C1	1.999
Cc1n[nH]c(C)c1C1CCCN1C(=O)NCC(=O)NC(C)(C)C (stereo unspecified)	-8.161
N[C@H]1CN(C(=O)c2cnc3cc(Cl)ccc3c2O)C[C@@H]1C1CC1	6.977
Cn1ccnc1CN1CCOC(C)(C(=O)N2CCOCC2)C1 (stereo unspecified)	108.3
CCc1cc(CN(C)C(=O)CN2CC3(CCNCC3)OC2=O)on1	3.162
Cc1ccc(NCCCNC(=O)NCC2CCS(=O)(=O)C2)nc1 (stereo unspecified)	4.563
COCCN(CC(C)C)C(=O)c1cccc(Nc2cnccn2)c1	186.1
CCOc1cc(C(=O)N2CCCC(n3cncn3)C2)ccc1C (stereo unspecified)	31.02
COCCc1noc(CN(C)c2nccc(C)n2)n1	10.01
CCS(=O)(=O)Nc1ccn(Cc2cccc(Cl)c2)n1	-21.52
CN1CCN(Cc2c(-c3ccco3)[nH]c3ncccc23)CC1	119.4
CC(=O)NCCc1ccc(C(=O)N2CCCC2c2cnn(C)c2)cc1 (stereo unspecified)	2.733

Compound	Percent Effect [%]
CCc1nc(CN(C(C)=O)C2CCN(CCc3cnn(C)c3)C2)no1 (stereo unspecified)	-3.276
O=C(c1cccnc1O)N1CCC2(CCCO2)CC1	-3.936
Cn1cc(C2CN(C(=O)Cc3coc(-c4ccccc4)n3)CCO2)cn1 (stereo unspecified)	-11.89
CC[C@@H](CO)NC(=O)c1coc(COc2ccc(OC)cc2)n1	-6.129
COc1cccc(C(O)Cn2ncc3ncccc3c2=O)c1 (stereo unspecified)	-14.22
O=c1[nH]cc(N2CCOCC2)c(=O)[nH]1	76.31
O=C(CCc1nccs1)N1CCN(c2ncccn2)CC1	-7.196
Brc1cc2c(cc1CN1CCC(N3CCCCC3)CC1)OCCO2	-3.138
Cc1cc(NC(=O)NCc2ccccc2OC(F)F)n(C)n1	8.208
O=C(C1CCCO1)N1CCCn2c(nnc2Cn2cccn2)C1 (stereo unspecified)	-13.04
Cc1ccc(NC2CCN(C(=O)c3ccc4c(c3)CCC4)CC2)nn1	112.2
Cc1ccc(Cl)cc1N1CCC(CNC(=O)CCn2ccnc2)C1 (stereo unspecified)	19.22
COc1nc(C)c(C(=O)N2CCc3[nH]nc(Cc4ccccc4)c3C2)s1	2.938
CC(=O)NCCCNCc1ccc(Cl)c2cccnc12	-6.459
CC(=O)NC(C(=O)N(C)Cc1nnc2n1CCC2)C(C)C (stereo unspecified)	2.941
Cc1cc(C)n2nc(CC(=O)N3CC[C@H]4NCCC[C@]4(CO)C3)nc2n1	5.114
CN(C)C(=O)N1C[C@H](Oc2ccccn2)[C@H]2OCCC[C@H]21.O=C(O)C(F)(F)F	-8.316
O=C(CSCC1CC1)N1CCc2[nH]nc(COc3ccccc3)c2C1	108.9
CCc1nc(NS(=O)(=O)c2cc(C)cc(F)c2)no1	-9.734
CCC(=O)N1CCCCC1c1nc(N(C)C)ncc1-c1cc(C)no1 (stereo unspecified)	127.9
COc1ccc(CNC(=O)Cc2csc(C(C)=O)c2)cc1	2.837
CCC(Nc1nnnn1-c1ccccc1)C(=O)Nc1nc(C)cs1 (stereo unspecified)	23.33
COc1cccc(CN2CCCCC2Cn2nc(C)nc2C)c1 (stereo unspecified)	129.9
CCN1CCCC(C)(C(=O)NCCc2nnc(C)[nH]2)C1 (stereo unspecified)	0.7717

Compound	Percent Effect [%]
Cc1ncsc1CN1CC2(CCCC2)CC1=O	-13.29
Cc1cccc(CN2CCCCC2c2n[nH]cc2-c2cc(C)no2)c1.Cl (stereo unspecified)	91.3
Cc1cc(C(=O)NC(C)c2nnn[nH]2)c2ccc(C)c(C)c2n1 (stereo unspecified)	-4.141
COC(=O)c1ccc(OC)c(OC23CCCN(CC2)C3)c1 (stereo unspecified)	94.41
CCN1CCCC12CCN(C(=O)c1nccn1C)CC2.O=C(O)C(F)(F)F	-7.491
Cn1cc(CCNCC2CNc3ccnn3C2)cn1 (stereo unspecified)	-8.259
CC(C)c1nccn1-c1cccc(C2CCCN(S(=O)(=O)N(C)C)C2)n1 (stereo unspecified)	123.6
O=C(O)C(F)(F)F.O=C1CC2(CCN(CC3CC3)C2)CN1c1ccc2c(c1)OCO2 (stereo unspecified)	-8.293
Cc1cnn(CC2CCCN2C(=O)Cc2cn3ccsc3n2)c1 (stereo unspecified)	12.98
Cc1nc2c(c(NCC(=O)NC(C)C)n1)Cc1ccccc1OC2	92.9
Cc1ccc(C)c(N2CCN(CC3(O)CCNC3)CC2)c1 (stereo unspecified)	-4.262
CSc1ccc(CN(C(=O)c2cc(=O)[nH]c(=O)[nH]2)C2CC2)cc1	1.499
Cc1ccc(C2COCCN2C(=O)c2ccc(N(C)C)cc2)o1 (stereo unspecified)	16.04
CCNS(=O)(=O)c1ccc2c(c1)c(=O)n(CC)c(=O)n2CC	90.08
Cc1n[nH]c(C2CN(C(=O)c3cnc[nH]3)CCO2)n1 (stereo unspecified)	-6.3
CCOc1ccc(NCc2cnc(N3CCN(C)CC3)nc2)cn1	-2.404
COCCCNc1c(-c2ccc(C)cc2)c(=O)c1=O	103
COCCN(C)C(=O)c1nc2c(s1)CCCN2c1ncccn1	-1.851
COc1c(Br)cccc1CCNC(=O)c1csnn1	-2.024
CCCn1nc(C)c(CNC(=O)C2COc3ccc(OC)cc3C2)c1C (stereo unspecified)	-13.51
CCN1CC(C(=O)N2CCN(c3nsc4ccccc34)CC2)CCC1=O (stereo unspecified)	116.3
O=C(CCCc1ccccn1)NCC(O)c1ccccc1Cl (stereo unspecified)	8.067
Cl.Cl.O=C([C@@H]1CSCN1)N1CCC2(CC1)CNCc1ccccc12	-5.878
O=C(NS(=O)(=O)Cc1ccon1)c1ccsc1	-7.233
